The results in this text go back to PubChem BioAssay (NCATS).

The structures appear in SMILES notation. A number with no mark means an inactive call. Inconclusive results are not listed. Calls of active or inactive are those of the source. Unless noted, calls follow the shape of the full dose curve. Some results are limits rather than exact numbers.

Test [1] concerns the target Cytochrome P450 1A2 (Homo sapiens) (UniProt P05177). Put plainly: p450-cyp1a2 (AID 410). Also: potency is read from the fitted curve at half-maximal effect. Put shortly:
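O-Demethylation of luciferin 6' methyl ether by human CYP1A2 is monitored as luciferase luminescence. Substrate sits at Km (100uM); enzyme is 20nM. Values are scaled to 57 uM furafylline as maximal inhibition.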

The target in test [2] is Glucocorticoid receptor (Homo sapiens) (UniProt P04150). In words: GR-EFC Redistribution (AID 451). Also: potency is read from the fitted curve at half-maximal effect. The conditions noted are these: CHO-K1 GR-EFC translocation, beta-gal luminescence, 2 h. The gist of the method: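 CHO-K1 cells expressing nuclear EA and GR-ED fragments of b-gal; compounds titrated up to 46 uM final, 2 h at 37 C. GR nuclear translocation read as complemented b-gal luminescence after 1 h RT detection.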

In test [3] the target is 3',5'-cyclic-AMP phosphodiesterase 4B (Homo sapiens) (UniProt Q07343). In words: qHTS Assay for Inhibitors of PDE-IV (AID 607; active = well fitted activation curve with a large enough effect in the main read-out, with a control signal flat, not every such curve was filed as active). Put shortly:
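HEK293 ACTOne cells with CNG channel (1000/well), endogenous PDE4; membrane potential dye, compounds up to 22.9 uM final. Fluorescence Ex 535/Em 590; RO 20-1724 (100 uM final) as reference.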
On the technique in general: Quantitative high-throughput screening tests each substance at several concentrations.

The target of test [4] is Cytochrome P450 2C9 (Homo sapiens) (UniProt P11712). Put plainly: qHTS Assay for Inhibitors and Substrates of Cytochrome P450 2C9 (AID 883; active = well fitted curve in the direction sought with a large enough effect; an effect the other way counts as inactive or inconclusive; also: nearly all actives have a fitted effect of over 60% in size; also: potency is read from the fitted curve at half-maximal effect). Put shortly:
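10nM CYP2C9 + 100uM Luciferin-H (=KM), 25mM KPO4; cpd 10 min 37C; NADPH regen, 60 min 37C; stop/detect with P450 Glo-Buffer 20 min; luminescence. Norm. to 57uM sulphaphenazole as full inhibition.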

In test [5] the target is Cytochrome P450 2D6 (Homo sapiens) (UniProt P10635). Put plainly: qHTS Assay for Inhibitors and Substrates of Cytochrome P450 2D6 (AID 891; active = well fitted curve in the direction sought with a large enough effect; an effect the other way counts as inactive or inconclusive;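 also: luciferin methyl ether substrate demethylated by CYP2D6 with NADPH regeneration; nearly all actives have a fitted effect of over 60% in size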). The gist of the method: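 Luminescent read-out of luciferin formed by 5 nM human CYP2D6 demethylating 30 uM Luciferin-ME EGE (Km level) over 60 min at room temperature after NADPH regeneration addition. Data normalized to full inhibition by 1.43 uM quinidine.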

Test [6] deals with Cytochrome P450 2C19 (Homo sapiens) (UniProt P33261). In words: qHTS Assay for Inhibitors and Substrates of Cytochrome P450 2C19 (AID 899; active = well fitted curve in the direction sought with a large enough effect; an effect the other way counts as inactive or inconclusive; also: nearly all actives have a fitted effect of over 60% in size; also: potency is read from the fitted curve at half-maximal effect). Put shortly:
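Luminescent read-out of luciferin formed from Luciferin-H EGE (10uM, equal to KM). Enzyme 5nM in 50mM KPO4; compound added, 10 min at 37C, then NADPH regenerating system for 60 min at 37C. Full inhibition defined by 57uM ketoconazole.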

For test [7], the target named is Mitogen-activated protein kinase 10 (Mus musculus) (UniProt Q61831). Put plainly: JNK3 AlphaScreen Assay (AID 530; active = well fitted curve in either direction with a large enough effect, not every such curve was filed as active;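 also: kinase came from lysate of stimulated human HepG2 cells; signal reports phosphorylation of biotinylated GST-cJun 1-79 at Ser73 with 10 µM ATP; series mostly up to about 57 µM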). Put shortly: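 Activity was read by AlphaScreen after JNK3-containing HepG2 lysate (cytokine pre-activated) phosphorylated biotinylated GST-cJun with 10 uM ATP at room temperature. Phospho-Ser73 cJun antibody with Protein-A acceptor beads provided detection.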

For test [8], the target named is Cytochrome P450 3A4 (Homo sapiens) (UniProt P08684). In words: qHTS Assay for Activators of Cytochrome P450 3A4 (AID 885; active = well fitted curve in the direction sought with a large enough effect; an effect the other way counts as inactive or inconclusive; also: nearly all actives have a fitted effect of over 65% in size). The gist of the method:
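Human CYP3A4 dealkylates Luciferin-PPXE to luciferin, which luciferase detection converts to light. Substrate was at its KM (25uM), buffer 200mM KPO4, reaction 60 min at RT.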

Test [9] deals with Tyrosyl-DNA phosphodiesterase 1 (Homo sapiens) (UniProt Q9NUW8). Put plainly: Confirmation Assay for Inhibitors of Tyrosyl-DNA Phosphodiesterase (TDP1) (AID 489007; active = well fitted curve in the direction sought with a large enough effect; an effect the other way counts as inactive or inconclusive; also: potency is read from the fitted curve at half-maximal effect; nearly all actives have a fitted effect of over 40% in size). The conditions noted are these: recombinant human TDP1 enzymatic activity, dose-response. Put shortly: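 Compounds are preincubated 15 min at room temperature with 1 nM recombinant human Tdp1. The reaction starts on adding 15 nM FITC-phosphotyrosine DNA substrate, runs 5 min, and is detected by AlphaScreen beads after 10 min.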
Tyrosyl-DNA phosphodiesterase 1 (Homo sapiens), sequence (Q9NUW8 whole entry, looked up): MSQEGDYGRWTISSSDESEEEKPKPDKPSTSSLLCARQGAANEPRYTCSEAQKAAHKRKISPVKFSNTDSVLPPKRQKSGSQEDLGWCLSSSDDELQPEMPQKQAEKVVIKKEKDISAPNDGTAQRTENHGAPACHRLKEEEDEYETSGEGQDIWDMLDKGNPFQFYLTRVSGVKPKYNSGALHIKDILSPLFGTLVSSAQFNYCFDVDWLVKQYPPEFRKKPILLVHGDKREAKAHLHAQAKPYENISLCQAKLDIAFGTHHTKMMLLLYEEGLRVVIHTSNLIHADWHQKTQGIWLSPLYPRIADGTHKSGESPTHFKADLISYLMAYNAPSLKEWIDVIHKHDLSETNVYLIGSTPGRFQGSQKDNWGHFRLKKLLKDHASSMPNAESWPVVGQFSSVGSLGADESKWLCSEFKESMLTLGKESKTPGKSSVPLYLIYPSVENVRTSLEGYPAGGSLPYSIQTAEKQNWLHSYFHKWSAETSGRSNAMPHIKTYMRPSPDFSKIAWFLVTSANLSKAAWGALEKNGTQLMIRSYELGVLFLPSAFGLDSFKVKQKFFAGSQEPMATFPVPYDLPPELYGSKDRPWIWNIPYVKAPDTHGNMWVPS

Glucocorticoid receptor (Homo sapiens), sequence (P04150 whole entry, looked up, the tested form may be a part): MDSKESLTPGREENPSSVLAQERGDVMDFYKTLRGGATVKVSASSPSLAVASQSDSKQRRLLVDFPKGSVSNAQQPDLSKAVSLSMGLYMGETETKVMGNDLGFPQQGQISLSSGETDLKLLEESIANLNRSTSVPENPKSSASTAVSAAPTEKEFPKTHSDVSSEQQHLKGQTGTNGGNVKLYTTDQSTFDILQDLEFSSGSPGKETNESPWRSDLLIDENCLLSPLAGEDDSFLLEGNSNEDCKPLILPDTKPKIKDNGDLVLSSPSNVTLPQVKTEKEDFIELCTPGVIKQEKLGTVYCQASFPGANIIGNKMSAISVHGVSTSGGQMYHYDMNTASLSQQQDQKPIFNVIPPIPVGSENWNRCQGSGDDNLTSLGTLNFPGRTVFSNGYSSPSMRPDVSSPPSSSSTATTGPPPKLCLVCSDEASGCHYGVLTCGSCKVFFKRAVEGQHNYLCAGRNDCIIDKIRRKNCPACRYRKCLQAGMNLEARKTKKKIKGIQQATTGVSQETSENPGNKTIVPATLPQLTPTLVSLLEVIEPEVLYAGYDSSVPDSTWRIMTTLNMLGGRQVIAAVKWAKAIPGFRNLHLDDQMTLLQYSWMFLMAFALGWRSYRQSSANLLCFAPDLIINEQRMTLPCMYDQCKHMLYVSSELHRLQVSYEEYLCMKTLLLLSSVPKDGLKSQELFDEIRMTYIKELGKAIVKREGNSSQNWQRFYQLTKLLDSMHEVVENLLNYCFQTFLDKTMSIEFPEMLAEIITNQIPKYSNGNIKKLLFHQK
Cytochrome P450 1A2 (Homo sapiens), sequence (P05177 whole entry, looked up): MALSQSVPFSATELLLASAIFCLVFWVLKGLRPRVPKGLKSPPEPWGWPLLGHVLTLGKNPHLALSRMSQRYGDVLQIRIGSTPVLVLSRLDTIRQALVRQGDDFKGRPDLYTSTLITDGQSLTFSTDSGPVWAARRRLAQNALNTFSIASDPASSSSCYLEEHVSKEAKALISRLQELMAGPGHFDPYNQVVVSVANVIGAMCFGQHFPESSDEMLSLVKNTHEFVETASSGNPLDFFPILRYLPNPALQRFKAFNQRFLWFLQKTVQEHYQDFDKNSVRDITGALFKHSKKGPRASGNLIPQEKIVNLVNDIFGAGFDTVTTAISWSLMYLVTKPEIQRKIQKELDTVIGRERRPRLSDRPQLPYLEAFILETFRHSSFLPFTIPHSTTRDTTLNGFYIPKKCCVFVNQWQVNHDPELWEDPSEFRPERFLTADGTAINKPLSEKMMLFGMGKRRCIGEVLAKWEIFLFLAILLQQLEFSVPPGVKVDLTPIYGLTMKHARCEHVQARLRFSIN
Cytochrome P450 2C9 (Homo sapiens), sequence (P11712 whole entry, looked up): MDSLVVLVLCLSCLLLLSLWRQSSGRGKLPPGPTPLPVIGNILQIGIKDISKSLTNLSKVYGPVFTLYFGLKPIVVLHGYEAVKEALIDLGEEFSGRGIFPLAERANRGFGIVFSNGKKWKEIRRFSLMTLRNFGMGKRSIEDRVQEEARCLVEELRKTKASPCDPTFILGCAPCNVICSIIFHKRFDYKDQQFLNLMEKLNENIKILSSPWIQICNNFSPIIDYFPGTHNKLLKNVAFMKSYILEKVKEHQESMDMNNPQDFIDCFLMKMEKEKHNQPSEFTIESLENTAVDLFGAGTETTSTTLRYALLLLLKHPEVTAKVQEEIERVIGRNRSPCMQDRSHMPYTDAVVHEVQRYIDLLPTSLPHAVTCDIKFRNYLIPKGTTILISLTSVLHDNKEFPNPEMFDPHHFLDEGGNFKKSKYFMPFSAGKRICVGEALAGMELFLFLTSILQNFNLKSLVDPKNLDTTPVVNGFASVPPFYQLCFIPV
3',5'-cyclic-AMP phosphodiesterase 4B (Homo sapiens), sequence (Q07343 whole entry, looked up): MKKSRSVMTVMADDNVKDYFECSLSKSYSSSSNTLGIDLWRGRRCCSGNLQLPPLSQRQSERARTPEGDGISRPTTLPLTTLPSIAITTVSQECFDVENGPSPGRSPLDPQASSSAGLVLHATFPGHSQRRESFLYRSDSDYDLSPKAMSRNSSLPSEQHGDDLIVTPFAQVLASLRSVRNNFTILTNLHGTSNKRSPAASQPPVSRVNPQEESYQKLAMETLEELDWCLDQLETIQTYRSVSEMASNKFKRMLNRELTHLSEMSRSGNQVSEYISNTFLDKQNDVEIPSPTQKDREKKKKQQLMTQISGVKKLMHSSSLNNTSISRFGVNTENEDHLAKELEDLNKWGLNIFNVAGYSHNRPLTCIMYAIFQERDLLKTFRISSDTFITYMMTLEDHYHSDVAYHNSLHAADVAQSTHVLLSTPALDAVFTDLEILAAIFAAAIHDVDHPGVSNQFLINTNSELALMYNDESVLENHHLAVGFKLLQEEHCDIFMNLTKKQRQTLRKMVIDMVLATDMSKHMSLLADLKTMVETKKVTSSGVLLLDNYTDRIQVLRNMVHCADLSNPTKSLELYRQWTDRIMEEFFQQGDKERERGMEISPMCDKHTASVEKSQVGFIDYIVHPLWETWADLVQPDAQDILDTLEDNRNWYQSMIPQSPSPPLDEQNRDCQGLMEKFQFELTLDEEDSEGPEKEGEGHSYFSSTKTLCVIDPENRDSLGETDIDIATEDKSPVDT
Cytochrome P450 2D6 (Homo sapiens), sequence (P10635 whole entry, looked up): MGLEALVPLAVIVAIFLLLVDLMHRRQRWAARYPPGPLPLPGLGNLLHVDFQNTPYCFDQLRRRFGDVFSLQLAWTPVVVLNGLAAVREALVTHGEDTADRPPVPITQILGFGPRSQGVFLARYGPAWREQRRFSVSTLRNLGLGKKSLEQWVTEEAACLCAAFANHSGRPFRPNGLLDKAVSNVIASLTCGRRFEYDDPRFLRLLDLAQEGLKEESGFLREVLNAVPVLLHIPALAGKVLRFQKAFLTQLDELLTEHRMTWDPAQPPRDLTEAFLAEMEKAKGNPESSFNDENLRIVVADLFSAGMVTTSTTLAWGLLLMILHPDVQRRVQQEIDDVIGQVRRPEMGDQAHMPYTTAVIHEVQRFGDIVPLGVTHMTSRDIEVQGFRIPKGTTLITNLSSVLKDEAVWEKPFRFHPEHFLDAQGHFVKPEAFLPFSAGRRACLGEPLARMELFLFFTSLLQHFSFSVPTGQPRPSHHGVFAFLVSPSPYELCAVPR
Cytochrome P450 2C19 (Homo sapiens), sequence (P33261 whole entry, looked up): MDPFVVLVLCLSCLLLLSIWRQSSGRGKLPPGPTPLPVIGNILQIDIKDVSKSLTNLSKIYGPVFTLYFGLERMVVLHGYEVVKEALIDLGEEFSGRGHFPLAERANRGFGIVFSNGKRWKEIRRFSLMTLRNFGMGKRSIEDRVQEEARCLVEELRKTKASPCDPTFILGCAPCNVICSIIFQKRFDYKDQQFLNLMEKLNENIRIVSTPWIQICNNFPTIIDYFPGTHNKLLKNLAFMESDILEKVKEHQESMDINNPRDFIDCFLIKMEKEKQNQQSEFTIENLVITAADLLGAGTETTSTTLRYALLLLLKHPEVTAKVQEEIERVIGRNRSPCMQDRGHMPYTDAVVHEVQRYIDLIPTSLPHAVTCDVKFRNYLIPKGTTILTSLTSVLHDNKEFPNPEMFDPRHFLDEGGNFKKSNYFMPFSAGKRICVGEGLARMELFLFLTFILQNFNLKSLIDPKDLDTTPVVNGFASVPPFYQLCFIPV
Cytochrome P450 3A4 (Homo sapiens), sequence (P08684 whole entry, looked up): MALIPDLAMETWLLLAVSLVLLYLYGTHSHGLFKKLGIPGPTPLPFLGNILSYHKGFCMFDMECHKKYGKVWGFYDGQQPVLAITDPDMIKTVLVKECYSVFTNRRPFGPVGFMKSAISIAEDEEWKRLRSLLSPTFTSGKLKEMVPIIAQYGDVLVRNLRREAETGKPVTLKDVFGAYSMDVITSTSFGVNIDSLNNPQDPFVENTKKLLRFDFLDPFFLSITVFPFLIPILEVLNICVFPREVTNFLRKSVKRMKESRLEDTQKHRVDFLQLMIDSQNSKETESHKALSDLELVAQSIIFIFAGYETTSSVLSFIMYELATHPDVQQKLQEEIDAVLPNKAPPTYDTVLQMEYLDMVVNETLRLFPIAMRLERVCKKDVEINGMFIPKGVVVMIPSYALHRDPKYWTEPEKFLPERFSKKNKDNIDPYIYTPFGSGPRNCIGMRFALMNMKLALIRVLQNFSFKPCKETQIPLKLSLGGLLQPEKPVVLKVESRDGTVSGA

As for `CC(C)C[C@@H](CC(=O)N[C@@H](CCCN)CC(=O)N[C@@H]1CCCC[C@H]1C(=O)N[C@H](CC(=O)N[C@@H](CCC(=O)O)CC(=O)O)CC(C)C)NC(=O)[C@@H]1CCCC[C@H]1N`, the Potency entry in [1], in test [3], in test [4], in test [5] and in [6] was “inactive” throughout. In test [2], the Potency was more than 46 µM.

With `CC(C)C[C@@H](CC(=O)N[C@H](CC(=O)N[C@@H]1CCCC[C@H]1C(=O)N[C@H](CC(=O)N[C@@H](CCC(=O)O)CC(=O)O)CC(C)C)C(C)C)NC(=O)[C@@H]1CNCC[C@H]1N`, the Potency entry in test [1], in test [3], in [4] and in test [5] was “inactive” each time. Moreover, the Potency in [2] was more than 46 µM.

On to `CC(C)C[C@@H](CC(=O)N[C@H](CC(=O)N[C@@H]1CCNC[C@H]1C(=O)N[C@H](CC(=O)N[C@@H](CCC(=O)O)CC(=O)O)Cc1ccccc1)C(C)C)NC(=O)[C@@H]1CCCC[C@H]1N`, for which the Potency result in [1], in test [7] and in test [5] was “inactive” in each case. For the same compound, the Potency in test [2] was more than 46 µM.

Turning to `CC(C)C[C@@H](CC(=O)N[C@@H](CCC(=O)O)CC(=O)O)NC(=O)[C@@H]1CNCC[C@H]1NC(=O)C[C@@H](NC(=O)C[C@H](Cc1ccccc1)NC(=O)[C@@H]1CCCC[C@H]1N)C(C)C`, the values for the Potency in [1] and in test [2] were 31.6 µM (active) and more than 46 µM, respectively. The Potency result in test [3], in test [4], in test [5] and in test [6] was “inactive” each time.

In the case of `CC(C)C[C@@H](CC(=O)N[C@@H](CCC(=O)O)CC(=O)O)NC(=O)[C@@H]1CCCC[C@H]1NC(=O)C[C@H](CCCN)NC(=O)C[C@H](CO)NC(=O)[C@@H]1CCCC[C@H]1N`, the Potency result in test [1], in test [3], in [4], in [5] and in test [6] was “inactive” in each case. The Potency in [2] was more than 46 µM.

For `CC(C)C[C@@H](CC(=O)N[C@H](CC(=O)N[C@@H]1CCNC[C@H]1C(=O)N[C@H](CC(=O)N[C@@H](CCC(=O)O)CC(=O)O)CC(C)C)C(C)C)NC(=O)[C@@H]1CCCC[C@H]1N`, the Potency entry in [1], in test [7] and in [3] was “inactive” each time.

As to `CC(C)[C@@H](CC(=O)N[C@@H]1CCNC[C@H]1C(=O)N[C@H](CC(=O)N[C@@H](CCC(=O)O)CC(=O)O)Cc1ccccc1)NC(=O)C[C@H](Cc1ccccc1)NC(=O)[C@@H]1CNCC[C@H]1N`, the Potency is 15.8 µM (active) in test [1] and more than 46 µM in test [2]. Moreover, the Potency result in test [7], in test [4], in test [5] and in test [6] was “inactive” each time.

As to `CC(C)C[C@@H](CC(=O)N[C@H](CC(=O)N[C@@H]1CCCC[C@H]1C(=O)N[C@H](CC(=O)N[C@@H](CCC(=O)O)CC(=O)O)Cc1c[nH]c2ccccc12)C(C)C)NC(=O)[C@@H]1CNCC[C@H]1N`, the Potency entry in [1], in test [3], in test [4], in test [5] and in test [6] was “inactive” in each case. In addition, the Potency in [2] was more than 46 µM.

`CCCCC#Cc1ccccc1CC(=O)Nc1ccccc1`: the Potency in test [1] was 2.51 µM (active); in [4], 2.51 µM (active); in test [6], 0.794 µM (active); in test [9] it was 31.6 µM (active). For the same compound, the Potency result in test [7] and in test [8] was “inactive” each time.

On to `CC1=C(C(=O)OCc2ccccc2)C(c2ccccc2)NC(=O)N1CCCCCC(=O)O` (centres undefined), for which the Potency in test [1] is 20 µM (active). Besides, in test [7], the Potency result is “inactive”.

As to `COC(=O)[C@@]1(Cc2ccc(F)cc2)[C@H]2c3cc(C(=O)N4CCCC4)n(CCF)c3C[C@H]2CN1C(=O)c1ccccc1`, in [1], the Potency was 15.8 µM (active). Moreover, the Potency entry in test [7] and in test [3] was “inactive” in each case.

In the case of `CC1(C)S[C@@H]2[C@@H](NC(=O)[C@@H](N)c3ccccc3)C(=O)N2[C@H]1C(=O)O`, the Potency result in test [1], in [7] and in [3] was “inactive” each time.

As to `CCc1c2c(nc3cccc(SC)c13)COC2`, the Potency in test [1] is 2.51 µM (active). Further, in [7], the Potency entry was “inactive”.

In the case of `CC(C)[C@@H](CC(=O)N[C@@H]1CCCC[C@H]1C(=O)N[C@H](CC(=O)N[C@@H](CCC(=O)O)CC(=O)O)Cc1c[nH]c2ccccc12)NC(=O)C[C@H](CO)NC(=O)[C@@H]1CNCC[C@H]1N`, the Potency result in test [1], in test [3], in [5] and in test [6] was “inactive” throughout. Moreover, in [2], the Potency was more than 46 µM.

Turning to `NCCC[C@@H](CC(=O)N[C@@H]1CCCC[C@H]1C(=O)N[C@H](CC(=O)N[C@@H](CCC(=O)O)CC(=O)O)Cc1c[nH]c2ccccc12)NC(=O)C[C@H](CO)NC(=O)[C@@H]1CNCC[C@H]1N`, the Potency entry in test [1], in test [3] and in [6] was “inactive” in each case. Further, the Potency in [2] is more than 46 µM.

As for `CC(C)C[C@@H](CC(=O)N[C@@H](CCC(=O)O)CC(=O)O)NC(=O)[C@@H]1CCCC[C@H]1NC(=O)C[C@H](CCCN)NC(=O)C[C@H](Cc1c[nH]c2ccccc12)NC(=O)[C@@H]1CNCC[C@H]1N`, the Potency result in test [1], in test [7], in test [4] and in test [5] was “inactive” throughout. In test [2], the Potency is more than 46 µM.

For `CC(C)C[C@@H](CC(=O)N[C@@H](CCC(=O)O)CC(=O)O)NC(=O)[C@@H]1CNCC[C@H]1NC(=O)C[C@@H](NC(=O)C[C@H](Cc1c[nH]c2ccccc12)NC(=O)[C@@H]1CNCC[C@H]1N)C(C)C`, the Potency result in test [1], in [3], in test [5] and in test [6] was “inactive” throughout. Moreover, the Potency in [2] is more than 46 µM.

As for `CC(C)[C@@H](CC(=O)N[C@@H]1CCCC[C@H]1C(=O)N[C@H](CC(=O)N[C@@H](CCC(=O)O)CC(=O)O)Cc1ccccc1)NC(=O)C[C@H](CO)NC(=O)[C@@H]1CNCC[C@H]1N`, the Potency entry in test [1], in test [3], in test [5] and in [6] was “inactive” each time. Moreover, the Potency in [2] is more than 46 µM.

Consider `CC(C)C[C@@H](CC(=O)N[C@@H](CCC(=O)O)CC(=O)O)NC(=O)[C@@H]1CNCC[C@H]1NC(=O)C[C@@H](NC(=O)C[C@H](CO)NC(=O)[C@@H]1CNCC[C@H]1N)C(C)C`, for which the Potency entry in [1], in test [3], in test [5] and in test [6] was “inactive” in each case. Besides, the Potency in [2] was more than 46 µM.

For the compound `NCCC[C@@H](CC(=O)N[C@@H]1CCNC[C@H]1C(=O)N[C@H](CC(=O)N[C@@H](CCC(=O)O)CC(=O)O)Cc1c[nH]c2ccccc12)NC(=O)C[C@H](Cc1c[nH]c2ccccc12)NC(=O)[C@@H]1CNCC[C@H]1N`, the Potency entry in test [1], in [3] and in test [6] was “inactive” each time. For the same compound, in [2], the Potency was more than 46 µM.

Take `COC(=O)[C@@]1(Cc2ccc(F)cc2)[C@H]2c3cc(C(=O)N(C)C)n(CCc4c[nH]c5ccc(OC)cc45)c3C[C@H]2CN1C(=O)c1ccccc1`: the Potency in test [1] is 12.6 µM (active). Moreover, the Potency result in test [7] and in test [3] was “inactive” each time.
